Our source for the inhibition values is PubChem BioAssay AID743269 (The Scripps Research Institute Molecular Screening Center, 2014).

Out of some 370,000 compounds screened, about 2,400 (0.65%) were called active. Shown is part of a subset that was picked to be rich in actives. Values without a mark were called inactive.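 Rule for the calls: active = inhibition above the screen-wide mean plus 3 SD (cut at about 13% in these data); inactive = the rest.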

The experiment deals with HIV-1 integrase (with human LEDGF/p75). In words: blockers of LEDGF/p75-dependent integrase strand transfer – biochemical, TR-FRET, high throughput, primary screen (AID 743269).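 Note: signal is the Cy5 over europium emission ratio at 671 and 618 nm; 0% = plate median of compound wells.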 The note with it: TR-FRET IN-LEDGF/p75 DNA integration, Eu/Cy5; at 3.7 µM; stronger effect = higher value.
`O=C(N/C(=C\c1ccc(O)cc1)C(=O)N1CCCCC1)c1ccccc1`: the inhibition was 3.65%.

On to `Cc1ccc(S(=O)(=O)/N=C(/Nc2ccc3[nH]c(=O)[nH]c3c2)c2ccccc2)cc1`, for which the inhibition was -0.12%. For `COC(=O)c1ccc(COc2ccc(/C=C/C(=O)c3ccc(OC)c(CSCC(=O)O)c3)cc2OC)cc1` the value was 1.77%; for `C=CCN1C(=O)C(O)(CC(=O)c2ccccn2)c2ccccc21` (configuration not stated), 15.4% (active). With `O=C(COC(=O)c1cc(S(=O)(=O)N2CCOCC2)ccc1F)NC1CC1` the figure was 1.33%; with `COc1cccc(C2CC(c3cccs3)=NN2C(=O)CSC2=NCCS2)c1OC` (configuration not stated), -1.38%; with `Cc1ccc(NC(=S)NNC(=O)CSc2nnc(SCc3ccccc3Cl)s2)cc1`, 3.99%. With `COc1cccc(NC(=O)COC(=O)/C=C/c2ccco2)c1` the figure was 20.4% (active); with `CCCC[C@H]1C2CC(OC(=O)NCc3ccccc3)C(C2)[C@H]2CCCCN21` (some centres not stated), -3.96%; with `CC(C)N1CCCCC(NC(=O)c2ccc3ccccc3c2)C1=O` (configuration not stated), 0.96%.

With `COc1cc(/C=C2\CCCc3c2nc2ccccc2c3C(=O)O)cc(Cl)c1O`, the inhibition was 30.4% (active).

As for `CC(C)CSc1nnc(-c2cccnc2)n1Cc1ccccc1`, the inhibition is 1.09%. For `O=C(NC1CCC1)c1ccc(C#CC2CC2)cn1` the value was 0.75%; for `O=C(CSc1nc2sc3c(c2c(=O)n1-c1ccccc1)CCCC3)NN=Cc1ccc(OCc2ccccc2)cc1`, -1.95%; for `CC(=O)c1nc2ccccc2n1Cc1ccccc1`, 22.6% (active).

For the compound `C=CCn1c2ccccc2c2nnc(SC(CC)C(=O)Nc3nc(C)c(C(=O)OCC)s3)nc21` (configuration not stated), the inhibition was -2.02%. For the compound `Cc1c(CC(=O)N2CCN(C(=O)C3COc4ccccc4O3)CC2)c(=O)oc2c(O)c(O)ccc12` (configuration not stated), the inhibition is 67.8% (active).

Turning to `Cc1cc(NS(=O)(=O)c2ccc(NC(=O)CSc3nnc(-c4ccc(C(C)(C)C)cc4)n3Cc3ccco3)cc2)nc(C)n1`, the inhibition was 2.06%. With `O=c1ccc2c(-c3ccccc3S(=O)(=O)O)c3ccc(O)c(O)c3oc-2c1O` the figure was 84% (active). For the compound `COc1c(O)cc2oc(-c3ccc(O)c(O)c3)cc(=O)c2c1O`, the inhibition is 34.7% (active). Consider `FC(F)(F)c1cccc(NC(=S)OC2CCC23CCC(c2ccccc2)CC3)c1` (configuration not stated), for which the inhibition is 2.54%. For `O=C(CC(Cc1ccccc1)C(=O)O)NCCc1ccc2c(c1)OCO2` (configuration not stated), the inhibition is -1.84%. For `CC(=O)Nc1ccc(OC[C@@H](O)CN2CCC(C(O)(c3ccccc3)c3ccccc3)CC2)cc1`, the inhibition is -1.09%. With `COC(=O)c1cc(N2CCNCC2)nc2ccccc12` the figure was -3.62%. With `CCOC(=O)[C@]12CCCC3=C1N(CCC3)C(=O)[C@@H](CC(=O)N1CCSCC1)C2` the figure was 4.16%; with `Cc1ccc(S(=O)(=O)N[C@H](CO)C(C)C)cc1`, 4.45%; with `Cc1c(Cl)cnc(NC(=O)COC(=O)C2CCCC2)c1Cl`, 3.73%. With `Oc1ccc(N=Cc2sc3ccccc3c2Cl)cc1` the figure was 27.5% (active).

In the case of `CC(C)CNC(=O)COC(=O)/C=C/c1ccco1`, the inhibition is 0.15%.

On to `COP(=O)(O)CNC(=O)OCc1ccccc1`, for which the inhibition is 2.52%.

On to `COc1ccccc1C1C(C#N)=C(N)Oc2c1c(-c1ccccc1)nn2-c1ccccc1` (configuration not stated), for which the inhibition was 43.4% (active).

With `NS(=O)(=O)c1cccc(NC(=O)COC(=O)/C=C/c2ccco2)c1`, the inhibition is -1.8%. Turning to `O=C(NCc1ccc(Cl)cc1)C1CCCN(c2nc3ccccc3o2)C1` (configuration not stated), the inhibition was -2.98%. With `O=C(Cn1c(=O)n(Cc2ccco2)c(=O)c2ccccc21)NCC1CCCO1` (configuration not stated) the figure was 2.8%; with `C[C@@H]1CN([C@@H](C)CO)C(=O)c2cccc(NC(=O)Nc3cccc4ccccc34)c2O[C@H]1CN(C)S(=O)(=O)c1ccccc1F`, 3.05%; with `CCOC(=O)[C@]12CCCCC/C=C\1N(Cc1ccc(OC)cc1)C(=O)[C@H]2CC(=O)N1CCOCC1`, -1.27%. For `Cc1oc2c(c1C(=O)N1CCOCC1)C(=O)c1ccccc1C2=O` the value was 18.3% (active); for `O=S1(=O)c2ccc(Br)cc2OC[C@@H](Cc2ccccc2)N1Cc1cn(Cc2ccco2)nn1`, 5.73%; for `C[C@@H]1ON(C)[C@H]2C[C@H]3c4[nH]c5cccc(-c6ccc7c(c6)OCO7)c5c4CCN3C[C@@H]12`, 4.41%. For `Cc1ccc(S(=O)(=O)N(C)C)cc1NC(=O)COC(=O)C1COc2ccccc2O1` (configuration not stated) the value was 1.74%; for `COc1cccc(CNC(=O)CNS(=O)(=O)c2ccc3nc(C)sc3c2)c1OC`, 2.85%.

As to `CN1C(=O)c2cc(NS(C)(=O)=O)ccc2OC[C@@H]2O[C@@H](CC(=O)NCc3ccc(-c4ccccc4)cc3)CC[C@H]21`, the inhibition is 0.81%.

`CCOC(=O)C1(Cc2ccccc2)CCN(Cc2cn(C(C)=O)c3ccccc23)CC1`: the inhibition is -1.3%. For `CC(C(=O)Nc1ccccc1-c1ccccc1)N1CCOCC1` (configuration not stated) the value was -2.51%; for `CC1(OC(=O)C2CCCC2)C(=O)C=C2C=C(c3ccc(C#N)cc3)OC=C2C1=O` (configuration not stated), 13.4% (active). For the compound `COc1ccc2[nH]c3c(C)c4cc[n+](C)cc4c(C)c3c2c1`, the inhibition is 28% (active). With `COC(=O)C1CN(CC(C)C)CCS(=O)(=O)N1Cc1ccc(F)cc1` (configuration not stated) the figure was -4.4%; with `CCC[C@H]1C(=O)CC[C@@]23CCCN2C(=O)CCC[C@@H]13`, 0.78%; with `O=C(Nc1nnc(-c2ccccc2F)s1)c1ccccc1F`, 5.09%. For `CC1(C(=O)NCc2ccc3c(c2)OCO3)CCN1CCc1ccccc1` (configuration not stated) the value was 3.29%; for `COc1ccc(CCC(C)N2CCc3ccccc3C2)cc1` (configuration not stated), 0%; for `O=C(CN1CCN(S(=O)(=O)c2cc(Cl)ccc2Cl)CC1)c1ccc(O)c(O)c1`, 50.6% (active). As for `Cc1ccsc1-c1cc(C(=O)O)c2c(ccc3ccccc32)n1`, the inhibition was 0.22%. For `NC1=CC(=O)C(=O)c2cccnc21` the value was 40% (active); for `COc1ccc(CN2C(=O)N3Cc4cc(OC)ccc4C3CS2(=O)=O)cc1` (configuration not stated), 0.03%; for `O=C(CSc1nnc(-c2ccccn2)n1-c1ccc(Cl)cc1)Nc1ccccc1-c1ccccc1`, -2.85%. For `COC(=O)[C@H](C(C)C)N(CCc1cn(Cc2ccccc2)nn1)S(=O)(=O)c1ccc(F)cc1Br` the value was -1.7%; for `C=CCN(Cc1ccc2c(c1)OCO2)C(C#CC1CC1)C(C)(C)C` (configuration not stated), 0.61%. With `COC(=O)C[C@@H]1CC[C@@H]2[C@H](COc3ccc(NC(=O)c4cccc(F)c4)cc3C(=O)N2C)O1` the figure was 7.98%; with `CCCn1c(C)cc(-c2csc(NC(=O)CCc3nc4ccccc4c(=O)[nH]3)n2)c1C`, 5.25%.

With `O=C(CSc1nc2ccccc2nc1N1CCCCC1)N1CCN(S(=O)(=O)c2cccc([N+](=O)[O-])c2)CC1`, the inhibition was 7.35%. For `Cc1cccc2cc3c(N)c(C(=O)N4CCCc5ccccc54)sc3nc12` the value was 1.54%; for `COC(=O)C1CN(Cc2ccc(F)cc2)CCS(=O)(=O)N1Cc1ccc(Cl)cc1` (configuration not stated), -0.83%; for `Clc1cc(NC2CCCCC2)ncn1`, 21.7% (active). For `COc1ccc(OC)c(NC(=O)CSc2nc(-c3ccccc3)cc(=O)[nH]2)c1` the value was 2.74%. As to `O=C(CSc1nc2ccccc2s1)NN=Cc1ccc(O)cc1O`, the inhibition was -3.78%. For `CCOc1ccc(Oc2c(Cl)cnn(-c3ccc(C)cc3)c2=O)cc1` the value was -2.65%.

Consider `CC(C)(C)OC(=O)NCCc1ccccc1/C=C/S(=O)(=O)NCc1ccc(F)cc1`, for which the inhibition was -1.63%. With `CCC(CO)Nc1cccc2c1S(=O)(=O)N(Cc1cn(Cc3ccccc3C(F)(F)F)nn1)Cc1ccccc1O2` (configuration not stated) the figure was -2.25%; with `Cc1ccc(Cc2cnc(N)s2)o1`, 31.2% (active); with `COc1cccc(/C=C2\CC3(OC(C)=O)CCCN2C3)c1` (configuration not stated), -3.9%. For `O=C(NC1CCCCN(Cc2cccc(C(F)(F)F)c2)C1=O)c1ccccc1I` (configuration not stated) the value was -1.97%; for `COC(=O)C12C=C3CC(c4ccccc4)=C3C(=O)N1Cc1[nH]c3ccccc3c1C2` (configuration not stated), -0.02%; for `CCOC(=O)c1ccc(Nc2cc3ccccc3c(=O)[nH]2)cc1`, 15.5% (active).

Regarding `COc1cc(-c2nnc(NC(=O)CS(=O)(=O)c3ccc(Cl)cc3)o2)cc(OC)c1OC`, the inhibition was 15.4% (active). For `COC(=O)c1cccc(Cn2ccc3ccc(-c4ccc5ccn(C(=O)c6ccccc6C)c5c4)cc32)c1` the value was 1.28%; for `C=C(C)C1CC23C(=O)C4(C(=O)c5ccccc5)C[C@@]5(C)CCC(CC2C1(C)C)(C4=O)C35OC` (some centres not stated), -2.25%. With `NC1=NN(c2cccc(C(=O)O)c2)C(=O)C1` the figure was 13.8% (active); with `COC(=O)[C@]12C[C@H](CC(=O)NCc3ccccc3)C(=O)N(CCc3ccc(OC)c(OC)c3)C1=C[C@H](C(C)(C)C)O[C@@H]2C`, -2.49%. Take `CN(C)Cc1cn(-c2ccc(-c3noc4c3C(=O)N(CC(=O)N3CCOCC3)CC4)cc2)nn1`: the inhibition was -1.95%.

`CC(C)CNS(=O)(=O)CC1NCCc2ccccc21` (configuration not stated): the inhibition is -2.87%. For `CC(=O)Nc1ccc(C(=O)OCC(=O)Nc2ccc([N+](=O)[O-])cc2C(F)(F)F)cc1` the value was 1.78%; for `COc1ccc(C2CC=C(C(=O)O)C(c3ccccc3F)N2S(=O)(=O)c2ccc(C)cc2)cc1OC` (configuration not stated), -2.7%; for `COc1ccc(CCNC(=O)CSc2nc3c([nH]2)c(=O)n(C)c(=O)n3C)cc1`, 0.75%. For the compound `CCc1cc2c(NC3CCCC3)ncnc2s1`, the inhibition was -1.83%. In the case of `O=C(NCCc1c[nH]c2ccccc12)OCc1cn(-c2c(F)cccc2F)nn1`, the inhibition is 4.42%.

As to `COc1ccc(C(=O)C(C)OC(=O)c2cccc(S(=O)(=O)Nc3c(C)n(C)n(-c4ccccc4)c3=O)c2)cc1` (configuration not stated), the inhibition is 1.63%.
